# According to PubChem BioAssay (Tox21):
# Records with an inconclusive call do not appear. Entries that show only a call come without a potency. A number with no mark means an inactive call. Calls of active or inactive are those of the source. The call rests on the fitted dose curve; in most records, active means well fitted cell-killing curve with a large enough effect in the repeat runs; inconclusive means weak or mixed curves, or effect the other way; inactive means flat fitted curve, though single readings scatter.
# Test: qHTS RealTime-Glo MT Cell Viability Assay in HEK293 cells - 0 hour (AID 1224880); further: top concentration of the series differs between compounds; nearly all actives have a fitted effect of over 45% in size
# Conditions: RealTime-Glo luminescence; series mostly up to 76.8 µM
# From the text: U.S. Tox21 Program National Center for Advancing Translational Sciences [NCATS] NIH Chemical Genomics Center [NCGC] U.S. Environmental Protection Agency [EPA] National Institutes of Environmental Health Sciences [NIEHS] National Toxicology Program [NTP] U.S. Food and Drug Administration [FDA] Tox21 Assay Overview: Measure of cell viability is critical in the cell-base assay. Analysis of cell viability is necessary for the characterization of cell responses to cytotoxic drugs and environmental stress. A RealTime-Glo MT Cell Viability Assay to monitor cell viability in real time of continues cell culture during 40 hours of compound treatment was used to screen Tox21 10K library compounds in Hek293 cells. The RealTime-Glo MT Cell Viability Assay is a nonlytic, homogeneous, bioluminescent method to measure cell viability in real time using a simple, plate-based method. The assay involves adding NanoLuc luciferase and a cell-permeant prosubstrate to cells in culture. Viable cells reduce the proprietary prosubstrate to generate a substrate for NanoLuc luciferase. This substrate diffuses from cells into the surrounding culture medium, where it is rapidly used by the NanoLuc Enzyme to produce a luminescent signal. The signal correlates with the number of viable cells, making the assay well suited for cytotoxicity studies.
# Tox21 Assay Protocol Summary: The mixture of Hek293 cell suspension and reagents were dispensed at 600cells/6 ul/well in 1536-well tissue culture treated black solid bottom plates using a Multidrop dispenser. After the assay plates were incubated at a 37 C/5% CO2 incubator for 5 hours, 23 nL of compounds dissolved in DMSO, positive and negative controls was transferred to the assay plate by a pintool work station. The plates were incubated at 37 C for 40 hours. The luminescence intensity were measured at 0h, 8h, 16h, 24h, 32h and 40h time points using ViewLux plate reader during compound treatment.
Structure (SMILES),Potency,"activity change, negative = cytotoxicity"
CC(C)CCCCCCCOP(=O)(Oc1ccccc1)Oc1ccccc1,inactive,–
Oc1ccc(C2(c3ccc(O)cc3)c3ccccc3-c3ccccc32)cc1,inactive,–
CCS(=O)(=O)c1cccnc1S(=O)(=O)NC(=O)Nc1nc(OC)cc(OC)n1,inactive,–
O=S(=O)(c1ccc(Cl)cc1)c1ccc(Cl)cc1,inactive,–
C[C@@H](Oc1ccc(Cl)cc1Cl)C(=O)O,inactive,–
CCCOCC(=Nc1ccc(Cl)cc1C(F)(F)F)n1ccnc1,inactive,–
C=CC(=O)OCCCCOC(=O)C=C,inactive,–
CC(=O)Nc1ccc2c(c1)Cc1ccccc1-2,inactive,–
Cc1cc(C(C)(C)c2cc(C)c(O)c(C)c2)cc(C)c1O,inactive,–
CC(Cc1ccc(C(C)(C)C)cc1)CN1C[C@@H](C)O[C@@H](C)C1 (stereo not given in full),inactive,–
COc1ccc(N)cc1N,inactive,–
C[CH2][Hg][N]1C(=O)C2C(C1=O)C1(Cl)C(Cl)=C(Cl)C2(Cl)C1(Cl)Cl (stereo not given),–,-4.29% [at 15.8 µM]
C=CCOC(N)=O,inactive,–
[CH3][Hg][Cl],inactive,–
CS(=O)(=O)c1ccc(C(=O)C2C(=O)CCCC2=O)c([N+](=O)[O-])c1,inactive,–
CC(C)OS(C)(=O)=O,inactive,–
O=CC(Br)(Br)Br,inactive,–
Nc1ccc(Cl)cc1C(=O)c1ccccc1,inactive,–
CCCSP(=O)(OCC)SCCC,inactive,–
CCSC(C)CC1CC(=O)C(/C(CC)=N/OC/C=C/Cl)=C(O)C1 (stereo not given),inactive,–

Structure (SMILES),Potency,"activity change, negative = cytotoxicity"
N#CCCSCCC#N,inactive,–
CC(C)CC(C)(c1ccc(O)cc1)c1ccc(O)cc1,inactive,–
CCOC(=O)C1(c2ccccc2)CCN(CCC(C#N)(c2ccccc2)c2ccccc2)CC1,inactive,–
O=c1[nH]c2ccccc2n1CCCN1CCC(n2c(=O)[nH]c3cc(Cl)ccc32)CC1,inactive,–
CN(C)c1ccc(N=Nc2ccccc2)cc1,inactive,–
C[As+](C)(C)CC(=O)[O-],inactive,–
Oc1ccc(C(c2ccc(O)cc2)(C(F)(F)F)C(F)(F)F)cc1,inactive,–
CCCCCCCCCC[N+](C)(C)CCCCCCCCCC,inactive,–
CN(C)CCc1c[nH]c2ccc(O)cc12,inactive,–
CCCN(CCC)CCc1c[nH]c2ccccc12,inactive,–
Cl/C=C\CCl,inactive,–
N#CCCO,inactive,–
CCCCCCCCCBr,inactive,–
Clc1ccc(CO/N=C(\Cn2ccnc2)c2ccc(Cl)cc2Cl)c(Cl)c1,inactive,–
N#C/C=C/c1ccccc1,inactive,–
c1ccc(OCC2CO2)cc1 (stereo not given),inactive,–
Nc1ccccc1C(=O)Oc1ccc2ccccc2c1,inactive,–
c1ccc2c(c1)OCC(C1=NCCN1)O2 (stereo not given),inactive,–
c1ccc2c(c1)[nH]c1cnccc12,inactive,–
CN(C)C(=S)[S-].CN(C)C(=S)[S-].[Cu+2],–,-3.44% [at 15.8 µM]
